Compound activity from PubChem.
Sampled rows, rich in hits. Any-hit rate of the full collection: about 14%.
Pf growth 96h: inhibits malaria parasite growth, 96 h. P. falciparum luciferase reporter growth, 96 h. Potency, µM (titrated, usually from 28.7 µM), inactives show at the highest dose activity change, negative = inhibition, actives largely listed as inhibitors. 6.9% of 320,000 active. AID 504834; note: potency is the fitted concentration of half-maximal effect
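Two parasite generations (96 h, 37 C, 5% CO2) of compound exposure in infected erythrocytes (0.05% parasitemia, 2% hematocrit). Luciferase-reporter P. falciparum; decreased luminescence indicates inhibited growth, aimed at apicoplast-acting delayed death.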
HCMV antiviral: human cytomegalovirus inhibition; 4.5% of 410,000 active; HFF cells, HCMV-luciferase reporter, 72 h; active compounds read low; AID 1259415; activity change, negative = inhibition, % at 57.5 µM; in the data active = activity change below about -60%; inconclusive = no clear call, values can overlap the other calls; inactive = above about -39%
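Two-dose cell screen: HFF monolayers treated with compounds and infected with luciferase-expressing HCMV at 1 PFU/cell, 72 h at 37C, then lysed for luciferase measurement.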
Giardia FBPA inh: inhibitors of Giardia lamblia fructose-1,6-bisphosphate aldolase | A8B2U2 | purified Giardia FBPA | Potency, µM (doses to about 59.6 µM), for inactives: at the highest dose activity, negative = inhibition, hits mostly inhibitors | 0.71% of 290,000 active | AID 2451; note: potency is the fitted concentration of half-maximal effect; nearly all actives have a fitted effect of over 55% in size
Target sequence (A8B2U2 whole entry, looked up): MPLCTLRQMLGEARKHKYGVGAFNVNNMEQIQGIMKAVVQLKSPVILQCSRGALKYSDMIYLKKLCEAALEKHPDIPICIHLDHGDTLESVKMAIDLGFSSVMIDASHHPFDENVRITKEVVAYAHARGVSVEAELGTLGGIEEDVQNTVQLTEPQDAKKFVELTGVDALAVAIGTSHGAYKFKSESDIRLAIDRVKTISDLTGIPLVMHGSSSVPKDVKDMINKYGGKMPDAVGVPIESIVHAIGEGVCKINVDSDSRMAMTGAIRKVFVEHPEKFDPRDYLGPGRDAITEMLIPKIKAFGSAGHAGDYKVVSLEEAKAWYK
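Giardia FBPA (40 nM reagent) was preincubated 10 min at RT with compound (up to 57.5 uM final), then substrate plus GAPDH/TPI/NAD/arsenate coupling system with diaphorase/resazurin was added; resorufin fluorescence (525/598 nm) was read after 20 min.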
Pf growth 48h: inhibits P. falciparum growth in the first generation, 48 h; P. falciparum luciferase growth in erythrocytes, 48 h; Potency, µM (highest dose often 28.7 µM), without a hit: at the highest dose activity change, negative = inhibition, hits mostly inhibitors; 5.9% of 310,000 active; note: potency is the fitted concentration of half-maximal effect
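Compounds are pin-transferred into medium, infected erythrocytes (2% hematocrit, 0.1% parasitemia final) are added, and plates sit one parasite generation at 37 C in 5% CO2. Detection reagent is then added and luminescence measured.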
Sm TGR block: S. mansoni TGR enzyme inhibition; Q962Y6; purified TGR, DTNB reduction, TNB absorbance 405 nm; Potency, µM (doses to about 114 µM), without a hit: at the highest dose activity change, negative = inhibition, most hits filed as inhibitors; 3% of 360,000 active; note: potency is the fitted concentration of half-maximal effect; nearly all actives have a fitted effect of over 60% in size
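Kinetic colorimetric format: TGR-catalysed, NADPH-driven DTNB reduction monitored via TNB absorbance. Enzyme dispensed at 20 nM; compound exposure 15 min at room temperature before reaction start.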
* hit, by the source's call; ? = inconclusive; nt = no result given; [ ] = remark or other dose. Unless noted, calls come from the whole dose curve; as a rule, active = well fitted curve in the direction sought with a large enough effect; inconclusive = small, poorly fitted or top-dose-only effect, or another doubt; inactive = no such curve, though single readings can be large; an effect the other way counts as inactive or inconclusive. % is set by controls: 0 for no effect and ±100 for the full control effect.

SMILES	Pf growth 96h	HCMV antiviral	Giardia FBPA inh	Pf growth 48h	Sm TGR block
O=C(CC1Sc2ncnn2C1=O)Nc1ccc(Cl)cc1 (stereo not drawn)	-3.0%	-18.7	?	5.3%	5.62µM*
O=C(COC(=O)CNC(=O)c1ccccc1)NC12CC3CC(CC(C3)C1)C2	nt	-7.9	nt	nt	nt
COc1ccc(-c2csc(NC(=O)C3CC(=O)N(c4ccc5c(c4)OCCO5)C3)n2)cc1 (stereo not drawn)	11.7µM*	?	-6.4%	?	-1.4%
C=C1CCN(C(CC(C)C)C(=O)NN2CCOCC2)S(=O)(=O)c2ccccc21 (stereo not drawn)	nt	nt	0.1%	nt	nt
Cc1ccc(-c2ccc(CCC(=O)O)n2NC(=O)c2ccco2)cc1	-17.6%	17.9	-0.6%	11.5%	?
Cc1cc(C(F)(F)F)nc(SCCN2CCOCC2)c1C#N	12.1%	17.8	2.1%	4.9%	-10.9%
CCOc1ccc(CCN2C(=S)N([C@@H](Cc3ccc(O)cc3)CN3CCCC3CN3C(=S)NC[C@@H]3Cc3ccc(O)cc3)C[C@@H]2CC(C)C)cc1 (stereo partly drawn)	nt	-79.5*	nt	nt	nt
CCCNS(=O)(=O)/C=C/c1ccccc1	12.6%	41.6	-0.5%	18.3%	-1.7%
CC1CN(C(=O)CCC(=O)NCc2ccccc2Cl)c2ccccc2S1 (stereo not drawn)	8.28µM*	5.7	-7.9%	-9.2%	-21.6%
Cc1ccc(Cn2c(SCC(=O)NCc3ccco3)nc3ccsc3c2=O)cc1	?	4.9	2.2%	13.1µM*	-30.3%
CS(=O)(=O)N1CCC2(CC1)CN(Cc1nccs1)C2	nt	nt	0.9%	nt	nt
CCOC(=O)c1[nH]c(=O)[nH]c1CSc1ccccn1	-17.7%	74.0	-1.1%	10.8%	14.1µM*
O=C(Cn1c2ccc(F)cc2c2nc3n(c(=O)c21)CCS3)N1CCCC1	-2.6%	nt	-3.4%	-12.9%	8.7%
CN(Cc1ccco1)C(=O)c1ccc(CNS(=O)(=O)c2ccc3c(c2)C(C)(C)C(=O)N3C)cc1	-10.0%	-19.1	5.9%	-20.3%	-23.1%
COc1ccc(NC(=O)c2c(-c3ccccc3Cl)noc2C)c(OC)c1	-0.3%	-34.4	-6.0%	2.62µM*	0.0%
COc1ccc(C(=O)Nc2c(N)nc(SCC(=O)Nc3ccc(NC(C)=O)cc3)[nH]c2=O)cc1	2.62µM*	9.3	nt	10.4µM*	2.2%
O=[N+]([O-])c1ccc(Cl)c(S(=O)(=O)Nc2ccc(-c3ccc(N4CCCC4)nn3)cc2)c1	?	-64.3*	nt	?	-5.6%
O=C1CC(c2ccccc2)Cc2[nH]c(=O)c(-c3nc(-c4ccc(Cl)c(Cl)c4)cs3)cc21 (stereo not drawn)	nt	11.5	nt	nt	0.8%
COc1ccc(/C=C/C(=O)NC(=S)NNC(=O)c2ccco2)cc1	10.4µM*	62.8	?	33.7%	3.9%
COc1ccc(N=N/C(=C\O)C(=O)c2cccs2)cc1	76.8%	-92.5*	0.0%	193.2%	12.0%
O=C1c2ccccc2C(O)N1Cc1ccc2c(c1)OCO2 (stereo not drawn)	0.9%	-21.8	0.4%	nt	-9.0%
CC(C)(C)c1cc(NC(=O)Nc2ccc(Cl)cc2Cl)no1	-21.4%	28.1	-14.1%	?	4.1%
Cc1cc(C)nc(NC(=S)NC(=O)c2ccccc2F)n1	nt	14.2	nt	nt	nt
C=CCN(C(C(=O)OC)C(C)C)S(=O)(=O)CCl (stereo not drawn)	nt	nt	-4.9%	nt	nt
CCCS(=O)(=O)c1snnc1C	17.8%	-72.1*	6.5%	nt	-13.4%
SMILES	Pf growth 96h	HCMV antiviral	Giardia FBPA inh	Pf growth 48h	Sm TGR block
CCN(C(=O)c1cn(-c2cccc(OC)c2)c(=O)c2ccccc12)c1ccccc1C	nt	-69.9*	nt	nt	5.9%
CC(Oc1ccccc1)C(=O)Nc1nc(-c2ccncc2)cs1 (stereo not drawn)	-30.5%	-18.7	nt	-27.4%	-11.3%
Cc1cccnc1Nc1nc(-c2ccccn2)cs1	nt	-106.4*	?	?	9.9%
CCc1ccc(Nc2nc(-c3cc4cccc(OC)c4oc3=O)c(CC)s2)cc1	nt	?	nt	nt	23.2%
O=S(=O)(Nc1nc2cc3c(cc2nc1Cl)OCCO3)c1ccccc1	16.4%	62.2	?	14.7µM*	-20.1%
CCc1ccc(/C=N/n2c(C)cc(C)c(C#N)c2=O)cc1	1.65µM*	-9.1	-8.9%	9.28µM*	4.9%
Cn1nc(-c2ccc(C(=O)Nc3cccnc3)cc2)c2ccccc2c1=O	?	-38.4	-25.1%	6.57µM*	-34.3%
COc1ccc(CCn2c(=N)c(C(=O)NCc3ccco3)cc3c(=O)n4ccccc4nc32)cc1OC	nt	-94.9*	nt	nt	nt
CCC(=O)N(CCc1ccccc1)Cc1cc2ccc(OC)cc2[nH]c1=O	2.9%	-2.8	-10.7%	-91.4%[0.00184 µM]	-16.6%
c1ccc(Cn2ncc3c(N4CCCCC4)ncnc32)cc1	?	5.6	-4.4%	?	0.7%
O=c1[nH]c(NCc2ccccc2)nc2c1CCCC2	8.28µM*	-32.5	-3.2%	13.1µM*	22.2%
Cc1nn2c(N)c(C#N)cnc2c1-c1ccc(Cl)cc1	23.3%	-5.6	-2.0%	nt	-13.0%
COc1cccc(-c2nn(C)c3sc(C(=O)NCc4cc(OC)ccc4OC)cc23)c1	nt	-24.5	nt	nt	6.9%
CC(C)(C)C(=O)Nc1ccc(NC(=O)c2ccco2)nc1	22.8%	-95.9*	1.7%	-87.6%	-7.5%
COc1cccc([C@@H]2Oc3ccc(Br)cc3C(=O)[C@H]2OC(=O)Nc2ccc(C)c(Br)c2)c1	nt	nt	0.0%	nt	nt
Cc1cc(C(=O)NCc2cc(C)n(C)n2)sc1-c1ccccc1	0.3%	-82.6*	-2.1%	-7.4%	-1.5%
COc1cc2c(cc1OC)CN(C(=O)c1nn(Cc3ccccc3)c(=O)c3ccccc13)CC2	?	?	nt	10.4µM*	-4.3%
Oc1c(C(Nc2cccc(C(F)(F)F)c2)c2ccncc2)ccc2cccnc12 (stereo not drawn)	?	-98.8*	-16.0%	1.85µM*	35.5µM*
C#CCNC(=O)C1=C[C@@H](c2cn(C(C)=O)c3ccccc23)C[C@@H](OCc2ccc(CO)cc2)O1	6.57µM*	-11.2	-16.0%	8.28µM*	?
CCOC(=O)c1cccc(NC(=O)c2cnccn2)c1	309.0%	32.0	2.9%	56.0%	12.0%
Nc1c(C(=O)OCC2CCCO2)c2nc3ccccc3nc2n1Cc1cccs1 (stereo not drawn)	3.7µM*	-16.5	-28.5%	?	-2.7%
CCNC(=S)N/N=C(\C)c1cccc(C(F)(F)F)c1	11.7µM*	-5.9	-16.4%	9.4%	-5.0%
CCCOC(=O)c1ccc(Oc2c(-c3ccc(OC)cc3O)n[nH]c2C)cc1	?	31.4	-1.1%	?	0.9%
O=C(NCC(c1ccco1)N1CCCCC1)c1ccc(S(=O)(=O)Nc2ccccc2)cc1 (stereo not drawn)	?	-15.7	nt	-20.3%	-18.3%
COc1ccc(C(=O)Nc2ccccc2Cc2ccccc2)c(OC)c1	?	-70.6*	-0.3%	?	-0.3%
